Laboratory results published in the supplement of paper PMC10849652.
Of roughly 7,900 targets only a part is listed; those with a hit were picked by preference. About 0.6% of all pairs of compound and target were hits.

Each target was assayed with c1cn2cc(-c3ccc4cn[nH]c4c3)nc(Nc3ccc(N4CCOCC4)cc3)c2n1 [entospletinib] (assay: log2 fold change, soluble protein after heating vs DMSO (PISA); higher = thermal stabilisation; K562 cells, 10 uM, 30 min; active = over 0.2 and 3.5 SD of the protein, either way, in both replicates (recomputed)).
Procedure, shortened: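 Soluble protein was defined as the supernatant after 21,000xg for 90 min. It came from K562 cells at 2×10^6 cells/mL given 10 μM compound for 30 min, heated in aliquots for 3 min across 48°C-58°C, pooled, and extracted in PBS with 0.5% NP-40 at 4°C, and was quantified by TMTpro 16plex LC-MS/MS with equalised channel sums. Thermal stability against control samples, from duplicates, is reported as log2 fold change.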

Sequence of UniProt Q16594 (Q16594 whole entry, looked up): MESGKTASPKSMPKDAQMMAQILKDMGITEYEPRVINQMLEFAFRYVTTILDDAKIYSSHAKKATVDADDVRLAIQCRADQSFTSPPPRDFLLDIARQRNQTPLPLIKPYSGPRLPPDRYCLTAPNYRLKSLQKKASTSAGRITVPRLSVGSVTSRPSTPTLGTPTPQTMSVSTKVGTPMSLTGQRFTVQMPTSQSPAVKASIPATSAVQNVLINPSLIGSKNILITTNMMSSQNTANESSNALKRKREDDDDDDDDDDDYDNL
Sequence of UniProt P42226 (P42226 whole entry, looked up): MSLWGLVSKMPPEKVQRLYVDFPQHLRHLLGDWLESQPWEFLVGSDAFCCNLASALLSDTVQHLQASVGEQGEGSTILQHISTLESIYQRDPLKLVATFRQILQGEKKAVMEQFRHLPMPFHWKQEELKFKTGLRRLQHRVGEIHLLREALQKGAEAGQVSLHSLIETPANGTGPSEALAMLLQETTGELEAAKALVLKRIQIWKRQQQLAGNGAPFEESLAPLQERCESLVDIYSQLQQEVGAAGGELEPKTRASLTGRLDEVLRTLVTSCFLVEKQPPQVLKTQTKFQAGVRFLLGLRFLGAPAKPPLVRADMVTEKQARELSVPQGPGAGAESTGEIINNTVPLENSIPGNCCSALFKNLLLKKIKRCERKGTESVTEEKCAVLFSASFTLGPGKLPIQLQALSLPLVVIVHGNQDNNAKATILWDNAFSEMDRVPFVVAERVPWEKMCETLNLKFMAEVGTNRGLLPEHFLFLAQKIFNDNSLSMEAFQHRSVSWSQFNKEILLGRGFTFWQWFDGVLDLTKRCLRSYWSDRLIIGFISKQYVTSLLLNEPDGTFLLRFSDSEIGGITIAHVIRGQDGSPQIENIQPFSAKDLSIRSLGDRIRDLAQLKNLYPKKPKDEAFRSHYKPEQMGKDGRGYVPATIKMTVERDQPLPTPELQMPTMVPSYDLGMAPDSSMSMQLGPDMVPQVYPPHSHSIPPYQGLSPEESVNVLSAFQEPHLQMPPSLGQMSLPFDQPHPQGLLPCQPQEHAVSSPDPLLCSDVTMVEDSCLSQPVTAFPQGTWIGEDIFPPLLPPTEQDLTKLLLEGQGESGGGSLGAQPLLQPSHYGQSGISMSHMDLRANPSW
Sequence of UniProt Q05519 (Q05519 whole entry, looked up): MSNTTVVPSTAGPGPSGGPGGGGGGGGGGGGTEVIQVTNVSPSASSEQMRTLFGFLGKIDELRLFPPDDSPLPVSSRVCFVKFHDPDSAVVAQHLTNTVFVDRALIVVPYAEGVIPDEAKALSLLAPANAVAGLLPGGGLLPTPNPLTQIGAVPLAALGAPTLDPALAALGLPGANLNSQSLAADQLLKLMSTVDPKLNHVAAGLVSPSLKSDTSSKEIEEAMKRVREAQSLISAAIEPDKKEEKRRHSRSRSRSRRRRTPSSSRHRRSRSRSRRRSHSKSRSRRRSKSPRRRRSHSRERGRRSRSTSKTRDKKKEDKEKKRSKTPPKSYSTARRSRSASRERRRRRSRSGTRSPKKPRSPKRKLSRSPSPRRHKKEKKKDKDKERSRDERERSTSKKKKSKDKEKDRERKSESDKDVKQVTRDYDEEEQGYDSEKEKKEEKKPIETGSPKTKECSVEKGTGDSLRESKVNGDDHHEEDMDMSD
Sequence of UniProt Q12824 (Q12824 whole entry, looked up): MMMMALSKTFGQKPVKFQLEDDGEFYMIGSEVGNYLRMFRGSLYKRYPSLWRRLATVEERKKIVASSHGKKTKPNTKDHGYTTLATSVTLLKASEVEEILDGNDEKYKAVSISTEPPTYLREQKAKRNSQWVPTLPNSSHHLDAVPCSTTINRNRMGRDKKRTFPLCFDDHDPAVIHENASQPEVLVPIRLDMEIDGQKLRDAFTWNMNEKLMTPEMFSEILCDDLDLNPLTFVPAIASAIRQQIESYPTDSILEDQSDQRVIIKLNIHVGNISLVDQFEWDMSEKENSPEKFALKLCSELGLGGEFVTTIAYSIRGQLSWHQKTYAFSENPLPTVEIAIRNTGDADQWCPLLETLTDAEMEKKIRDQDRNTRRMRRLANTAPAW
Sequence of UniProt Q9H4L7 (Q9H4L7 whole entry, looked up): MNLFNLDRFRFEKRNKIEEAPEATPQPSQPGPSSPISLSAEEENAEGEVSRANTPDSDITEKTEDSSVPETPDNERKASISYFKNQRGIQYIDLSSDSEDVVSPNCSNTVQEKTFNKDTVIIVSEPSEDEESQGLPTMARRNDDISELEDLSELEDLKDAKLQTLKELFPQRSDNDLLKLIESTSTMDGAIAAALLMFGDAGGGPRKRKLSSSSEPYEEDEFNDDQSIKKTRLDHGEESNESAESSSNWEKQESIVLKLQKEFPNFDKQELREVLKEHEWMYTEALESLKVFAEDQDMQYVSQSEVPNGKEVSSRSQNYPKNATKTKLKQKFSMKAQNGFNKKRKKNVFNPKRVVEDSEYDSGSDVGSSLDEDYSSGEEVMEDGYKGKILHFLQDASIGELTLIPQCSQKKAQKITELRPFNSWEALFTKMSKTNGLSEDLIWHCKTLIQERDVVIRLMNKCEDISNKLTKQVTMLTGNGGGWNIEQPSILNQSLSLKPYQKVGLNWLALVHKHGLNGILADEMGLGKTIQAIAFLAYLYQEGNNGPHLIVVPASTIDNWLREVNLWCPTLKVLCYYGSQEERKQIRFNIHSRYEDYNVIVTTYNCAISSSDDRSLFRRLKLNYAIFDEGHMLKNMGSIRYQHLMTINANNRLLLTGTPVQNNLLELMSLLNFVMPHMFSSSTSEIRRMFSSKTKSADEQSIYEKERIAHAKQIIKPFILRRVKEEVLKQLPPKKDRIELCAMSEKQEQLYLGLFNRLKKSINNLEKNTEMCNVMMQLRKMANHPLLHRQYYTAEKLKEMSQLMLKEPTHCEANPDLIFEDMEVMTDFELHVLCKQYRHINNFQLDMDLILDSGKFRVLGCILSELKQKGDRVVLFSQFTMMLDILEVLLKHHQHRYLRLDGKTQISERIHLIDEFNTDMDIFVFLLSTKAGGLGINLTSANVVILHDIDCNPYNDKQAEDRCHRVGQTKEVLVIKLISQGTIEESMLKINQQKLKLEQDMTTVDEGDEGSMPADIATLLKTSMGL
Sequence of UniProt Q96BW9 (Q96BW9 whole entry, looked up): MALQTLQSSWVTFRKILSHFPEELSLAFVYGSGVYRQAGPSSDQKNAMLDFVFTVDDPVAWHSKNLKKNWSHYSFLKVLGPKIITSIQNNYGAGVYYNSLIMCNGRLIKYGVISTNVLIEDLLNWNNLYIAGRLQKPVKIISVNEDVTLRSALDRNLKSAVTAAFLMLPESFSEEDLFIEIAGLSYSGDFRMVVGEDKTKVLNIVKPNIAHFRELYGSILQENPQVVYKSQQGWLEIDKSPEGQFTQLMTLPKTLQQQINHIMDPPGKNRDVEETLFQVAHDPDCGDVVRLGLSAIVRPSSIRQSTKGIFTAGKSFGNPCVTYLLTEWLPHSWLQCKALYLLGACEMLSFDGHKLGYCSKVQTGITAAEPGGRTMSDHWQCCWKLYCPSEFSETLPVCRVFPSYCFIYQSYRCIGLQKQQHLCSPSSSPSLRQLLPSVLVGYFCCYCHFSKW
Sequence of UniProt Q8NEF9 (Q8NEF9 whole entry, looked up): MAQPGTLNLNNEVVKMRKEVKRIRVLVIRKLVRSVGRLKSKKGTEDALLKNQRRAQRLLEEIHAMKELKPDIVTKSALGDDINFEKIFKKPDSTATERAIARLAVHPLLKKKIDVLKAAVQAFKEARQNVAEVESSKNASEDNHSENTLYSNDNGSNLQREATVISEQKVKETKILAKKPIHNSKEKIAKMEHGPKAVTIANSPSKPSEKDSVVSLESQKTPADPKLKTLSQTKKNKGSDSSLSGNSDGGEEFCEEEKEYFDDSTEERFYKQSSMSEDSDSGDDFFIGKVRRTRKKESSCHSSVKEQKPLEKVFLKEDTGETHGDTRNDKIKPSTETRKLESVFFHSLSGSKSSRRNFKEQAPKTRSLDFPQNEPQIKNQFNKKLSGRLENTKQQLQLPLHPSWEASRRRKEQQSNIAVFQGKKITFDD
Sequence of UniProt Q9BZJ4 (Q9BZJ4 whole entry, looked up): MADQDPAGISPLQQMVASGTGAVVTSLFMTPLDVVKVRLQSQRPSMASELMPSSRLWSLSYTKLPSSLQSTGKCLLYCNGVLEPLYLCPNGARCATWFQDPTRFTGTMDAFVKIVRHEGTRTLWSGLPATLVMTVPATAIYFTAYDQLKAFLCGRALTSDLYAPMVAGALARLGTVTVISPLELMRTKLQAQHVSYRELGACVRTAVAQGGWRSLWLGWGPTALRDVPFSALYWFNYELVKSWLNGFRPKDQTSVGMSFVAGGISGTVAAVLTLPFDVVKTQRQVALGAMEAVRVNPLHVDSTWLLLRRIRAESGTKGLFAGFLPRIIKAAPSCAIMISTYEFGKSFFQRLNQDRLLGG
Sequence of UniProt Q9Y5X1 (Q9Y5X1 whole entry, looked up): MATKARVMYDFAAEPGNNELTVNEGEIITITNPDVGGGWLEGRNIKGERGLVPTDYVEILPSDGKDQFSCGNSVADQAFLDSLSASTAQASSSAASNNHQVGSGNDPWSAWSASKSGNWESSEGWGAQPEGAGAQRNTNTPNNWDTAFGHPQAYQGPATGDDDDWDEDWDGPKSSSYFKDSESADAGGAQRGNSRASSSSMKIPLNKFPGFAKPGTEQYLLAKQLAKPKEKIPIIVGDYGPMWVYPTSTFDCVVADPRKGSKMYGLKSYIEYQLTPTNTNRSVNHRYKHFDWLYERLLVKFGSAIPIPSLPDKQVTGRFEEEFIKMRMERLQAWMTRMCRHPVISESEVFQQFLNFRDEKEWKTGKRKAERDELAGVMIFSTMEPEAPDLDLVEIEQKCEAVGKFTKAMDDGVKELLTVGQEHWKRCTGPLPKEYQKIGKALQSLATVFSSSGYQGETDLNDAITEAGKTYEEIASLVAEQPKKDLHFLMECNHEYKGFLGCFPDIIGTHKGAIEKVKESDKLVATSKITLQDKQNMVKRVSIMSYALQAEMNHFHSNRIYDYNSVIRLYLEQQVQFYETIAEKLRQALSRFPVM
Sequence of UniProt P62072 (P62072 whole entry, looked up): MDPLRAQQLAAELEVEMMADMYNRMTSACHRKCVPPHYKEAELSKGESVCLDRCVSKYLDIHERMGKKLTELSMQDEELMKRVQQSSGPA

Row | Target | log2 fold change
1 | SLC4A2 (UniProt P04920) | 0.028 (inactive)
2 | TAF9 (UniProt Q16594) | -0.042 (inactive)
3 | SPG11 (UniProt Q96JI7) | 0.185 (inactive)
4 | SNX3 (UniProt O60493) | 0.084 (inactive)
5 | SRC isoform 2 (UniProt P12931) | 0.02 (inactive)
6 | SMARCAD1 isoform 2 (UniProt Q9H4L7) | -0.008 (inactive)
7 | SMARCA4 (UniProt P51532) | 0.097 (inactive)
8 | THRAP3 (UniProt Q9Y2W1) | 0.09 (inactive)
9 | SMPD4 isoform 4 (UniProt Q9NXE4) | 0.143 (inactive)
10 | TAX1BP1 (UniProt Q86VP1) | 0.029 (inactive)
11 | SNX9 (UniProt Q9Y5X1) | -0.01 (inactive)
12 | SREK1 isoform 2 (UniProt Q8WXA9) | -0.026 (inactive)
13 | STK11IP (UniProt Q8N1F8) | 0.036 (inactive)
14 | SLC25A39 (UniProt Q9BZJ4) | -0.045 (inactive)
15 | TARS2 (UniProt Q9BW92) | -0.072 (inactive)
16 | SRSF11 (UniProt Q05519) | 0 (inactive)
17 | SLC38A2 (UniProt Q96QD8) | -0.02 (inactive)
18 | SUMO1 (UniProt P63165) | 0.038 (inactive)

Row | Target | log2 fold change
19 | SRFBP1 (UniProt Q8NEF9) | -0.082 (inactive)
20 | SPG21 (UniProt Q9NZD8) | -0.028 (inactive)
21 | TJP2 isoform 7 (UniProt Q9UDY2) | 0.037 (inactive)
22 | SLC7A6OS (UniProt Q96CW6) | 0.052 (inactive)
23 | SUN1 isoform 9 (UniProt O94901) | -0.064 (inactive)
24 | SMARCB1 (UniProt Q12824) | 0.887 (active)
25 | TIMM10 (UniProt P62072) | 0.009 (inactive)
26 | TCERG1 (UniProt O14776) | -0.043 (inactive)
27 | SRP68 (UniProt Q9UHB9) | 0.091 (inactive)
28 | SLC7A6 (UniProt Q92536) | 0.031 (inactive)
29 | TIMM44 (UniProt O43615) | -0.036 (inactive)
30 | STAT6 (UniProt P42226) | -0.052 (inactive)
31 | TAOK1 (UniProt Q7L7X3) | -0.009 (inactive)
32 | TAMM41 isoform 3 (UniProt Q96BW9) | -0.039 (inactive)
33 | TLK1 (UniProt Q9UKI8) | 0.001 (inactive)
34 | SMARCE1 (UniProt Q969G3) | -0.117 (inactive)
35 | SRPRA (UniProt P08240) | -0.052 (inactive)
